HCV inhibitor: inhibitors of hepatitis C virus infection. Huh7.5.1 HCVcc-Cre infection, luciferase reporter, 44 h. Potency, µM (doses to about 41.8 µM), for the others: at the highest dose activity change, negative = inhibition, most hits filed as inhibitors. 340,000 compounds, 3.4% hits. AID 651820; also: potency is read from the fitted curve at half-maximal effect
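A cell-based infection assay in which seeded cells (1,000 per well) receive test compound after 4 h, are inoculated with HCVcc-Cre at approximately 0.5 moi, and are incubated 44 h before luminescence detection.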
FMDV inh: antivirals against foot and mouth disease virus; FMDV antiviral cell-based qHTS; Potency, µM (doses to about 57.9 µM), for the others: at the highest dose activity change, negative = inhibition, most hits filed as inhibitors; 410,000 compounds, 1.2% hits; AID 1159524; calls by dose curve; tested in HEK293T cells; also: read-out not given here; potency is read from the fitted curve at half-maximal effect; nearly all actives have a fitted effect of over 45% in size
Sm TGR inh: inhibitors of Schistosoma mansoni thioredoxin glutathione reductase; Q962Y6; purified TGR, DTNB reduction, TNB absorbance 405 nm; Potency, µM (highest dose often 114 µM), for inactives: top-dose activity change, negative = inhibition, usual class: inhibitors; 360,000 compounds, 3% hits; also: potency is read from the fitted curve at half-maximal effect; nearly all actives have a fitted effect of over 60% in size
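TGR 20 nM + NADPH 100 uM (dispensed conc.), cpd preinc 15 min RT; start with NADPH (500 uM addition) then DTNB (15 mM addition). Kinetic TNB absorbance, 405 nm filter. Four-parameter Hill fit across titration.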
VACV Venus inh: inhibitors of vaccinia virus (Venus reporter); Vaccinia virus Venus reporter expression, fluorescence; Potency, µM (titrated, usually from 36.5 µM), inactives show at the highest dose activity change, negative = inhibition, actives largely listed as inhibitors; 330,000 compounds, 0.46% hits; calls by dose curve; tested in A549 cells; also: potency is read from the fitted curve at half-maximal effect; nearly all actives have a fitted effect of over 30% in size
VACV mCherry inh: inhibitors of vaccinia virus infection (mCherry reporter signal); Vaccinia virus mCherry reporter infection, fluorescence; Potency, µM (highest dose often 36.5 µM), inactives show top-dose activity change, negative = inhibition, usual class: inhibitors; 310,000 compounds, 0.63% hits; AID 720579; calls by dose curve; tested in A549 cells; also: potency is read from the fitted curve at half-maximal effect; nearly all actives have a fitted effect of over 35% in size
HCMV antiviral: human cytomegalovirus inhibition; HFF cells, HCMV-luciferase reporter, 72 h; active compounds read low; activity change, negative = inhibition, % at 57.5 µM; 410,000 compounds, 4.5% hits; AID 1259415; in the data active = activity change below about -60%; inconclusive = no clear call, values can overlap the other calls; inactive = above about -39%
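Compounds were evaluated in HFFs infected with an HCMV luciferase reporter virus (MOI 1 PFU/cell). Luciferase in lysates collected 72 h post infection served as the replication measure.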
Starred values were filed as active, the others as inactive; i = inactive; ? = inconclusive; nt = not tested or not shown; ! = not confirmed by another sample; [ ] = remark or other dose. Only some compounds are listed: those with a hit (about 9.3% of all), similar ones and a draw of the others. Unless noted, calls follow the shape of the dose curve; as a rule, active = well fitted curve in the direction sought with a large enough effect; inconclusive = small, poorly fitted or top-dose-only effect, or another doubt; inactive = no such curve, though single readings can be large; an effect the other way counts as inactive or inconclusive. % is scaled to controls: 0 for no effect and ±100 for the full control effect.

SMILES	HCV inhibitor	FMDV inh	Sm TGR inh	VACV Venus inh	VACV mCherry inh	HCMV antiviral
O=S1(=O)C=C(Sc2nnc(-c3ccccc3)o2)c2ccccc21	10µM*	10µM*	0.5µM*	nt	nt	nt
CCSc1nnc(NC(=O)c2ccccn2)s1	?	0%	1%	?	22µM*	10
COc1cc2c(C#CCCO)c(-c3ccc(C#N)cc3)oc(=O)c2cc1OC	-20%	-23%	?	-6%	i	-21
CCCCNc1nc(-c2ccccc2)nc(-n2ccnc2)n1	3.5µM*	1%	1%	-1%	1%	-16
CCOC(=O)c1c(C)[nH]c(C)c1C(=O)COC(=O)c1ccc(O)cc1	-30%	-9%	3%	-2%	-1%	-10
CC(=O)Nc1ccc(N2C(=O)CC(N3CC(C)OC(C)C3)C2=O)cc1 (configuration not stated)	12%	-4%	22µM*	-10%	-12%[1.46 µM]	-2
O=C1ON=C(c2ccccc2)/C1=C/c1ccccc1	6%	?	?	nt	nt	10
C=CCN1C(C(=O)c2ccccc2)=C(OC(=O)COc2ccccc2)c2ccccc2S1(=O)=O	?	-17%	11µM*	-19%	-5%	-35
O=C(Nc1ccccn1)C1CCN(c2ncnc3c2nc2n3CCCCC2)CC1	?	?	-8%	nt	nt	-84*
Cc1ccc(NC(=O)c2cc(Cl)ccc2[N+](=O)[O-])cc1C	?	0%	1%	9%	?	-73*
Cc1c(C(=O)OCC(=O)NCCN2C(=O)CSC2=O)oc2c1ccc1ccccc12	?	?	2%	-24%	i	-12
O=C(c1cc2cc(Br)ccc2oc1=O)N1CCN(c2ccccn2)CC1	nt	12%	2%	-3%	-9%	-10
Cc1cccc(NC(=O)CSc2nc3ccc(NC(=O)c4cccs4)cc3s2)c1	nt	-1%	1%	-1%	-10%	-23
Cc1ccc(S(=O)(=O)Nc2ccc(NC(=O)Nc3cccc(C(F)(F)F)c3)cc2)cc1	?	?	-2%	?	11µM*	-62*
COc1cc(Cl)c(CNC[C@H]2O[C@@H](n3cnc(C(N)=O)n3)[C@H](O)[C@@H]2O)c(Cl)c1O	22%	-1%	nt	0%	-11%	-15
O=C(COc1ccc(C(=O)c2ccccc2)cc1)NC1CCCCC1	22%	-18%	0%	-7%	i	-84*
CS(=O)(=O)N1CCc2cc(C(=O)N3CCN(c4cccc(Cl)c4)CC3)ccc21	-30%	-18%	-3%	-10%	-22%	4
CCOc1cc(CNC(=O)CCCn2c(=O)c3cccn3c3cccnc32)cc(OCC)c1OCC	?	-1%	5%	-4%	-5%	?
CC(OC(=O)/C(C#N)=C/c1ccco1)C(=O)N(C)c1ccccc1 (configuration not stated)	11%	9%	nt	3%	i	-1
CC(=O)Nc1ccc(NS(=O)(=O)c2ccc3c(c2)CC(C)N3C(=O)C2CCC2)cc1 (configuration not stated)	nt	-23%	4%	-11%	-20%	-5
CCn1ncc(N(C)N)c(Cl)c1=O	-2%	6%	15%	-6%	i	0
CC(=O)N1CCN(c2nc(-c3ccco3)c3c(c2C#N)CC(C)(C)SC3)CC1	13µM*	?	11µM*	-7%	-14%	-1
Cc1ccc(NN2C(=O)C=C(c3ccc(Cl)cc3)C2=O)cc1	-22%	40µM*	-14%	?	?	236
Cc1ccccc1C(=O)Nc1ccc2c(c1)OCCO2	-5%	-21%	2%	nt	nt	-14
CC(=O)c1sc(N/N=C\c2c(O)ccc3ccccc23)nc1C	?	-6%	nt	25%	?	-75*
SMILES	HCV inhibitor	FMDV inh	Sm TGR inh	VACV Venus inh	VACV mCherry inh	HCMV antiviral
O=S(=O)(Cc1ccccc1Cl)Nc1ccccn1	10%	-7%	25µM*	-4%	-22%	-13
COc1cc2c(cc1NC(=S)Nc1ccccc1C)oc1ccccc12	?	25%	11%	-12%	-21%	21
CC(=O)N1CCc2cc(C(=O)CN3CCN(C(=O)c4ccco4)CC3)ccc21	2%	-13%	14µM*	-7%	i	nt
Cc1nc2cc(N3CCN(C)CC3)c(NC(=O)Cc3ccccc3)cc2c(=O)n1Cc1ccccc1	-27%	?	1%	-15%	-19%	?
Cn1c(-[n+]2c(-c3ccccc3)cc(-c3ccccc3)cc2-c2ccccc2)nc2cc([N+](=O)[O-])ccc21	-2%	-19%	45µM*	0%	0%	9
COc1ccc(C(=O)O)cc1S(=O)(=O)NC(C)C	3%	-12%	8%	-3%	-1%	-18
COc1ccc(S(=O)(=O)NCCC(=O)OCC(=O)c2ccc[nH]2)cc1[N+](=O)[O-]	11%	33%	0%	nt	nt	-27
Cc1cccc(C(=O)Oc2ccc(/C=N/NC(=O)c3ccncc3)cc2)c1	-11%	10%	8%	-6%	-15%	45
CN[C@H]1C[C@H]2c3[nH]c4ccc(-c5cccc(C)c5)cc4c3CCN2C[C@H]1[C@H](C)O	nt	0%	nt	?	?	-7
COc1cc2c(c(OC)c1OC)-c1ccc(O)c(=O)cc1C(NC(C)=O)CC2 (configuration not stated)	14%	-8%	-3%	?	-21%	nt
CC(C)Oc1ccc2ccccc2c1CNC[C@H]1O[C@@H](n2cnc(C(N)=O)n2)[C@H](O)[C@@H]1O	5µM*	-6%	nt	-3%	-23%	8
CCn1nc(C)c(CNC(=O)c2cc(COc3cncc(Cl)c3)on2)c1C	?	1%	-16%	11%[7.34 µM]	-7%[7.34 µM]	-64*
N#CCCn1cc(/C=C2\NC(=S)N(c3ccccc3)C2=O)c(-c2ccc(F)cc2)n1	-8%	-26%	nt	-13%	?	-63*
CCOC(=O)c1c(C)[nH]c(C(=O)COC(=O)c2cc(C)oc2C)c1C	?	-16%	-12%	nt	nt	-14
CCOC(=O)Nc1sc2c(c1C(N)=O)CCC(C)C2 (configuration not stated)	-12%	3%	-6%	nt	nt	2
O=C(N/N=C/c1ccc(-c2cccc([N+](=O)[O-])c2)o1)c1ccccc1O	-16%	7%	1%	-8%	?	9
COCc1nc(-c2ccc(-c3ccccc3)nc2OC)no1	14µM*	57%	-14%	-9%	-19%	42
COc1ccc(/C=C/C(=O)OCn2c(SC)nnc(C)c2=O)cc1OC	-13%	-18%	28µM*	nt	nt	0
CCCCc1nc(Cl)c(C#N)c2c1CSC(C)(C)C2	?	?	2%	nt	nt	-26
